Results filed as inconclusive are left out. Where a call stands in place of a potency, no number is given. Values without a mark were called inactive. Activity calls are given as the source filed them. The call rests on the fitted dose curve; in most records, active means well fitted inhibition curve with a large enough effect; inconclusive means small, poorly fitted or top-dose-only effect; inactive means no such curve, though single readings can be large or run the other way.
Test: Primary fluorescence-based thiol-reactive (MSTI) qHTS assay for identification of artifact compounds. (AID 1845221); further: nearly all actives have a fitted effect of over 65% in size;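 on activity change, negative = thiol reactive: thiol-reactive compounds lower the probe fluorescence signal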
Conditions: MSTI thiol-reactivity probe, 1 h; series mostly up to 53.8 µM
Source text: PI: Alexander Tropsha Ph.D.
UNC Eshelman School of Pharmacy
University of North Carolina, Chapel Hill, North Carolina
Hits from high-throughput screening (HTS) of chemical libraries are often false positives due to their interference with the assay detection technology. In response to this problem, we generated the largest publicly available library of chemical liabilities and developed a free webtool to predict HTS artifacts, both of which are described herein. More specifically, we generated, curated, and integrated HTS datasets for thiol reactivity, redox activity, and luciferase (firefly and nano) activity. Using these curated datasets, we developed and validated several Quantitative Structure-Interference Relationship (QSIR) models to predict nuisance behavior. […] These models were employed for virtual profiling of the National Center for Advancing Translational Science's (NCATS) in-house library, and 256 compounds for each assay were selected for the experimental validation of nuisance behavior. The BA for these external predictions ranged from 58 to 78% for compounds within the applicability domains of the models. […] The models developed in this study, along with aggregation models previously developed by our group (SCAM Detective) were implemented in "Liability Predictor," an online tool which may be used as part of chemical library design or for triaging HTS hits. Both the models and the curated datasets are publicly available at https://liability.mml.unc.edu/.
SEQUENCE No. (e.g., 1, 2, 3, etc.); […] (e.g., Cells, Incubation, Reagent, etc.); VALUE; DESCRIPTION.
1; Reagent; 4 uL; […].
2; Compounds and control; 16 nL; Kalypsis pin tool (Wako USA) equipped with a 1536-well pin head.
4; Detection; Fluorescence, ViewLux microplate reader, 525 nm excitation, 598 nm emission.
NOTES (numbers refer to Sequence numbers above)
1. Assays determining (E)-2-(4-mercaptostyryl)-1,3,3-trimethyl-3H-indol-1-ium (MSTI) reactivity were performed as previously described in the literature with modifications for the quick identification of compounds reacting with thiol. In brief, 4 uL of MSTI or positive control Acetyl-MSTI (final concentrations of 4 uM and 4 uM, respectively) in assay buffer (2% DMSO in 1X PBS pH 7.4) was dispensed into all wells of a 1536-well assay plate (solid-bottom black plate; Greiner Bio One, Monroe, NC).
2. A Wako Pin-tool (Wako Automation, Richmond, VA) was used to transfer 16 nL of compounds (consisting of 7-plates in qHTS format, final concentration range 18.3 nM to 114 uM) or control MLS001163887 (final concentration range 1.22 nM to 40 uM).
3. Plates were centrifuged (121xg, 15 seconds) and incubated for 1 hour at room temperature protected from light.
4. Samples were read for fluorescence (Ex/Em = 525(20)/598(25) nm) on a ViewLux CCD imager (PerkinElmer). Data were normalized to Acetyl-MSTI (0% activity) and MSTI (100% activity) and the resulting percent inhibition data were fitted to a 4-parameter Hill equation using NCATS in-house software.
Potency means the concentration at half of the fitted maximal effect.

| Compound | Potency | activity change, negative = thiol reactive |
| --- | --- | --- |
| CN(c1nccc(=O)[nH]1)C1CCN(c2nc3ccccc3n2Cc2ccc(F)cc2)CC1 | inactive |  |
| COc1cc2c(N3CCN(C(=O)Nc4ccc(OC(C)C)cc4)CC3)ncnc2cc1OCCCN1CCCCC1 | inactive |  |
| Cc1nccn1CC1CCc2c(c3ccccc3n2C)C1=O (configuration not stated) | inactive |  |
| N[C@@H](Cc1cc(I)c(Oc2cc(I)c(O)c(I)c2)c(I)c1)C(=O)O | 0.736 µM (active) |  |
| CCCS(=O)c1ccc2nc(NC(=O)OC)[nH]c2c1 (configuration not stated) | inactive |  |
| CC(C)c1nc(CN(C)C(=O)N[C@H](C(=O)N[C@@H](Cc2ccccc2)C[C@H](O)[C@H](Cc2ccccc2)NC(=O)OCc2cncs2)C(C)C)cs1 | inactive |  |
| COc1cc(Nc2c(C#N)cnc3cc(OCCCN4CCN(C)CC4)c(OC)cc23)c(Cl)cc1Cl | inactive |  |
| O=C(NOCC1CC1)c1ccc(F)c(F)c1Nc1ccc(I)cc1Cl | inactive |  |
| O=C(OC1C[C@H]2CC[C@@H](C1)[N+]21CCCC1)C(O)(c1ccccc1)c1ccccc1 (some centres not stated) | inactive |  |
| CCN(CCO)CCCC(C)Nc1ccnc2cc(Cl)ccc12 (configuration not stated) |  | -3.32% [at 6.41 µM] |
| O=C(O)c1cccc(-c2noc(-c3ccccc3F)n2)c1 | inactive |  |
| COc1ccccc1N1CCN(CCN(C(=O)C2CCCCC2)c2ccccn2)CC1 | inactive |  |
| CCC1=C(C)CN(C(=O)NCCc2ccc(S(=O)(=O)NC(=O)NC3CCC(C)CC3)cc2)C1=O (configuration not stated) | inactive |  |
| CC(=O)NC[C@H]1CN(c2ccc(N3CCOCC3)c(F)c2)C(=O)O1 | inactive |  |
| Cc1ccc(Nc2nccc(N(C)c3ccc4c(C)n(C)nc4c3)n2)cc1S(N)(=O)=O | inactive |  |
| COCCCOc1ccnc(CS(=O)c2nc3ccccc3[nH]2)c1C (configuration not stated) | inactive |  |
| COc1ccc(C2(C#N)CCC(C(=O)O)CC2)cc1OC1CCCC1 (configuration not stated) | inactive |  |
| COc1c(O)cc2c(c1O)[C@@H]1O[C@H](CO)[C@@H](O)[C@H](O)[C@H]1OC2=O | 11.7 µM (active) |  |
| OC(CN1CCN(c2cccc(Cl)c2)CC1)C(c1ccccc1)c1ccccc1 (configuration not stated) | inactive |  |
| Cc1ccc(NC(=O)c2ccc(CN3CCN(C)CC3)cc2)cc1Nc1nccc(-c2cccnc2)n1 | inactive |  |
| Cc1nc(Nc2ncc(C(=O)Nc3c(C)cccc3Cl)s2)cc(N2CCN(CCO)CC2)n1 | inactive |  |
| CN(C)CCCC1(c2ccc(F)cc2)OCc2cc(C#N)ccc21 (configuration not stated) | inactive |  |
| CCC(C)(Oc1ccc(C2(c3ccc(OC(C)(CC)C(=O)O)cc3)CCCCC2)cc1)C(=O)O (configuration not stated) | inactive |  |
| Clc1ccc(C(Cn2ccnc2)OCc2c(Cl)cccc2Cl)c(Cl)c1 (configuration not stated) | inactive |  |
| CC(C)C[C@H](NC(=O)[C@H](Cc1ccccc1)NC(=O)c1cnccn1)B(O)O | inactive |  |
| CC(=O)O[C@H]1C(=O)[C@@]2(C)C([C@H](OC(=O)c3ccccc3)[C@]3(O)C[C@H](OC(=O)[C@H](O)[C@@H](NC(=O)c4ccccc4)c4ccccc4)C(C)=C1C3(C)C)[C@]1(OC(C)=O)CO[C@@H]1C[C@@H]2O (some centres not stated) | inactive |  |
| CN(C)C(=O)[C@H](O)[C@H](Cc1ccccc1)NC(=O)c1cc2cc(Cl)ccc2[nH]1 | inactive |  |

— PubChem BioAssay (NCATS)
